Sampled rows, rich in hits. Any-hit rate of the full collection: about 21%.
Shiga toxin inh: blocks Shiga toxin action in Vero cells | 290,000 tested, 9.2% active | AID 2315 | inhibition, % at 38.7 µM | Vero cells, Shiga toxin protein synthesis inhibition reporter; in the data active means inhibition mostly above about 28%, no sharp cut-off; inactive means mostly below about 43%; further: 0% is about no effect
Sm TGR inh: inhibitors of Schistosoma mansoni thioredoxin glutathione reductase | Q962Y6 | purified TGR, DTNB reduction, TNB absorbance 405 nm | Potency, µM (highest dose often 114 µM), for inactives: top-dose activity change, negative = inhibition, hits mostly inhibitors | 360,000 tested, 3% active | AID 485364; further: potency means the concentration at half of the fitted maximal effect; on the % scale 0 is the no-effect control and ±100 the full control effect; nearly all actives have a fitted effect of over 60% in size
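First, TGR (20 nM dispensed) and NADPH were mixed with compound. Second, a 15 min room-temperature incubation followed. Third, further NADPH and then DTNB were added to start the reaction. Finally, TNB absorbance was monitored kinetically.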
Pf growth 48h: inhibits P. falciparum growth in the first generation, 48 h | AID 504832 | Potency, µM (titrated, usually from 28.7 µM), for the others: top-dose activity change, negative = inhibition, usual class: inhibitors | P. falciparum luciferase growth in erythrocytes, 48 h | 310,000 tested, 5.9% active; further: potency means the concentration at half of the fitted maximal effect; on the % scale 0 is the no-effect control and ±100 the full control effect
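Read-out is firefly luciferase luminescence from an integrated reporter in P. falciparum, so falling signal marks reduced parasite growth. Infected erythrocytes were at 2% hematocrit and 0.1% parasitemia (final) in Albumax-supplemented RPMI 1640.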
CHX counter: counter-screen for Shiga toxin inhibitors: cycloheximide protein synthesis inhibition. AID 2314. max response, %. 300,000 tested, 12% active. cell reporter, cycloheximide protein synthesis inhibition counterscreen; in the data active means max response mostly above about 13%, no sharp cut-off; inactive means mostly below about 14%; further: read at 38.3 µM for the half of the compounds with a filed dose; 0% is about no effect
Pf growth 96h: P. falciparum growth inhibition at 96 hour, primary screen for plastid delayed-death inhibitors. P. falciparum luciferase reporter growth, 96 h. Potency, µM (doses to about 28.7 µM), inactives show top-dose activity change, negative = inhibition, hits mostly inhibitors. 320,000 tested, 6.9% active. AID 504834; further: potency means the concentration at half of the fitted maximal effect; on the % scale 0 is the no-effect control and ±100 the full control effect
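Plates of compound plus infected erythrocytes (2% hematocrit, 0.05% parasitemia final) incubate 96 hours, 37 C, 5% CO2. Detection reagent added; reduced luminescence from the parasites' luciferase reporter flags inhibition.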
NS1 function inh: blocks influenza NS1 protein function | 270,000 tested, 0.4% active | Potency, µM (series often up to 46.1 µM), without a hit: at the highest dose activity, positive = more growth; calls by dose curve; further: potency means the concentration at half of the fitted maximal effect; actives are rising curves; nearly all actives have a fitted effect of over 50% in size
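S. cerevisiae expressing influenza A NS1, grown in glucose, washed, then diluted 1:100 into pH 6.0 -URA galactose medium with 23 nl compound. Growth recovery read as OD600; NS1-free strain serves as control.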
* = called active by the depositor; i = inactive; u = inconclusive; x = no result shown. Unless noted, the call rests on the fitted dose curve; in most records, active means well fitted curve in the direction sought with a large enough effect; inconclusive means small, poorly fitted or top-dose-only effect, or another doubt; inactive means no such curve, though single readings can be large; an effect the other way counts as inactive or inconclusive.

SMILES	Shiga toxin inh	Sm TGR inh	Pf growth 48h	CHX counter	Pf growth 96h	NS1 function inh
CC(=O)c1cc(NC(=O)c2ccc(C)cc2)c(=O)oc1/C=C/N(C)C	52*	-14%	70%	48*	64%	2%
Cc1oc(=O)c(NC(=O)c2ccc(Cl)cc2)cc1C(=O)c1ccccc1	132*	4µM*	u	65*	-2%	-97%
CC(C)c1ccc(N(C(=O)c2ccc3c(c2)OCO3)C2C=CS(=O)(=O)C2)cc1 (stereo unspecified)	-7	-16%	11%	-1	u	-12%
O=C(c1ccc(CS(=O)c2ccccc2Cl)o1)N1CCOCC1 (stereo unspecified)	-11	32µM*	1%	-9	-4%	6%
O=C(Nc1ccc2c(c1)OCCO2)c1cccc(S(=O)(=O)N2CCCCC2)c1	84*	0%	16%	20*	x	13%
ClC(=C\c1ccccc1)/C=N/N1CCN(c2ccccn2)CC1	53*	1%	89%	33*	86%	8%
CC(=O)Nc1cccc(NC(=O)CS(=O)(=O)c2cn(CC(=O)N3CCOCC3)c3ccccc23)c1	2	-20%	6%	5	25%	x
C/C(=N\NS(=O)(=O)c1ccc(C)c([N+](=O)[O-])c1)c1cc2ccccc2o1	17	-3%	x	-2	-1%	-2%
COCCCn1c(=O)/c(=C\c2ccccc2OC(F)F)s/c1=C(/C#N)C(=O)NC(C)C	-9	7%	-6%	6	14%	-7%
O=C(Nc1ccccc1)N1CCC(=S)Nc2ccccc21	-4	-6%	-8%	1	-5%	10%
CCc1c(C)sc(NC(=O)c2cc3nc(-c4ccc(OC)cc4)cc(C(F)(F)F)n3n2)c1C(=O)OC	x	-5%	x	x	x	x
C/C(=N\NC(=O)c1cc(C)nc2ccccc12)c1ccncc1	-20	1%	5%	-2	-12%	7%
COC(=O)C(O)(c1ccc(NC(=S)NC(=O)c2ccc(Cl)cc2Cl)cc1)C(F)(F)F (stereo unspecified)	4	0%	7%	-2	19%	18%
C/C(=N\NC(=O)OC(C)(C)C)c1ccccc1Br	63*	7%	49%	59*	37%	3%
Cc1ccc2c(C(=O)CN3CC(C)CC(C)C3)c(C)[nH]c2c1 (stereo unspecified)	3	14µM*	u	-1	u	1%
COc1ccc(C(=O)Nc2ccc3c(c2)C(=O)c2ccccc2C3=O)cc1OC	22	-5%	24%	31*	0%	20%
Cc1cc(C)cc(N2C(=O)C3CC=CCC3C2=O)c1 (stereo unspecified)	12	-11%	-9%	-2	16%	-4%
CSc1ncc(Cl)c(C(=O)N(Cc2ccc(N(C)C)cc2)Cc2ccco2)n1	x	-5%	x	x	x	x
N#Cc1ccc(-n2nccc2-c2cnc3n(c2=O)CCS3)cc1	2	0%	x	26*	19%	0%
CCc1nnc(NC(=O)CSc2ccc(-c3nc4ccc(C)cc4[nH]3)cn2)s1	51*	-15%	81%	32*	u	19%
CN(Cc1ccccc1)CC(O)COc1ccc(CNCc2ccc(Cl)s2)cc1 (stereo unspecified)	7	-2%	5.9µM*	-1	u	5%
O=[N+]([O-])c1ccc(-c2ccc(S(=O)(=O)NCCN3CCCC3)cc2)cc1	-13	-8%	u	-2	1%	x
COc1cccc(NC(=O)c2ccc(-c3ccccc3[N+](=O)[O-])o2)c1	37	0%	-4%	25	26%	x
O=C(O)CCC(=O)Nc1ccc(C(=O)OC2CCCCC2)cc1	-9	u	x	-2	10%	5%
Cc1cccc(N2CCN(C(=S)Nc3ccc4nc(N5CCN(C)CC5)cc(C)c4c3)CC2C)c1 (stereo unspecified)	-25	-18%	u	-4	9.3µM*	-1%
SMILES	Shiga toxin inh	Sm TGR inh	Pf growth 48h	CHX counter	Pf growth 96h	NS1 function inh
COc1cc(NC(=O)C(CC(C)C)NS(=O)(=O)c2ccc3c(c2)CCCC(=O)N3)cc(OC)c1 (stereo unspecified)	x	3%	x	x	x	x
Cc1cccc(N2CCN(C(=O)COc3ccc4c(c3)CCC4)CC2)c1C	-4	-3%	-1%	-1	-5%	-6%
Cc1ccc(C)c(OCC(=O)O/N=C(\N)c2ccccn2)c1	88*	7%	148%	28*	131%	-15%
CCc1ccccc1NC(=O)Nc1ccc2c(c1)OCO2	27	x	71%	35*	-21%	0%
O=C(CCn1cnnn1)NC1CCCN(Cc2ccccc2F)C1 (stereo unspecified)	-13	2%	10%	-3	13µM*	0%
S=c1[nH]nc(-c2ccc(Cl)cc2Cl)n1-c1ccccc1	x	5%	194%	40*	u	4%
COc1ccc(Cn2c(C3CCCCC3)nc3c(c(=O)c4ccccc4n3C)c2=O)cc1	21	6%	3.3µM*	2	2.3µM*	-4%
Cc1cc(C(=O)CSc2ccc3c(c2)OCCO3)c(C)n1C1CC1	92*	-29%	99%	67*	77%	-10%
CC(C)[C@H](NC(=O)OC(C)(C)C)c1nnc(S(=O)(=O)Cc2c(F)cccc2Cl)o1	42	1µM*	-3%	34*	x	-177%
CCOC(=O)Cn1cc(C(=O)c2ccccc2F)c2ccccc21	45	12%	74%	17*	53%	-12%
COc1cccc(OC)c1C1=NCC(=O)Nc2c1oc1ccc(Br)cc21	-8	-11%	u	-4	1.9µM*	-64%
O=C(COc1ccccc1)Nc1nc2ccccc2[nH]1	65*	-13%	190%	46*	120%	-13%
Fc1ccc(CSc2nnc(-c3cccnc3)o2)cc1	31	9%	88%	17*	5%	-31%
COc1ccc(NS(=O)(=O)c2ccc(NS(=O)(=O)c3ccc4c(c3)OCCO4)cc2)cc1	x	4%	x	x	x	x
Cc1ccccc1NC(=O)c1ccc2c(c1)N(C)CCS2	32*	10%	39%	28*	13µM*	-8%
CCOC(=O)[C@H]1[C@H]2COc3ccc(Cl)cc3[C@@H]2N2C(=O)CNC(=O)[C@@]12C	x	u	26%	x	u	x
CC(C)c1ccc(/C=C/C(=O)NC2=NCCS2)cc1	44*	13%	-67%	44*	2%	-87%
Cc1cc(C)nc(OC(C(=O)O)C(OCc2ccccc2)(c2ccccc2)c2ccccc2)n1 (stereo unspecified)	7	-30%	16%	-2	9%	17%
COc1ccc(C(=O)CN(CCC(=O)O)S(=O)(=O)c2ccc([N+](=O)[O-])cc2)cc1	x	-7%	12%	x	17%	x
COc1ccc(-c2nc3ccccc3s2)cc1	18	x	95%	16*	22%	-8%
CN1CCC(N(C)S(=O)(=O)c2ccc(NC(=O)COc3ccc(Br)cc3Cl)cc2)CC1	x	0%	4.1µM*	x	2.1µM*	x
COc1ccccc1NC(=O)NNC(=O)COc1ccc2ccccc2c1	-38	2%	7%	24*	-8%	-2%
O=C(OCC(=O)N1CCc2ccccc21)c1ccccc1[N+](=O)[O-]	x	-3%	103%	x	24%	x
CN(CCO)c1nc(N)c2c(N)nc3c(c2c1C#N)CC(=O)N3C1CCCC1	-7	3%	u	-2	u	u

Compound activity (PubChem BioAssay)
